Compound activity (PubChem BioAssay)
Sampled rows, rich in hits. Any-hit rate of the full collection: about 2%.
PfGluPho inh – PfG6PD (Plasmodium falciparum) enzyme inhibition | PfGluPho enzyme, NADPH resazurin-diaphorase fluorescence | inhibition, % at 20 µM | actives 0.78% (n = 350,000);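 active = inhibition reaching at least a set limit at 20 µM in the primary screen, cut at about 59% in these data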
APOBEC3G inh – blocks human APOBEC3G single-stranded DNA deamination. inhibition, % at 20 µM. actives 0.28% (n = 330,000). Q9HC16. recombinant A3G, ssDNA deamination FAM/TAMRA fluorescence;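 active = inhibition of at least 40% at 20 µM, with no more than 30% in the related APOBEC3A deaminase screen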
GC-B act – GC-B (human) receptor activation; actives 0.11% (n = 370,000); HEK293-GC-B cells, CNP EC30, cGMP TR-FRET; 0% at EC30 CNP, 100% saturating CNP; activation, % at 10 µM; P20594;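 active = activation at 10 µM reaching about 35% in either raw or pattern-adjusted values, limit read from the data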
Neddyl block – cullin neddylation inhibition | actives 0.58% (n = 360,000) | AID 651699 | P61081+Q13564 | inhibition, % at 25 µM | TR-FRET cullin neddylation, biochemical; in the data active = inhibition above about 36%
Target sequence (P61081 whole entry, looked up): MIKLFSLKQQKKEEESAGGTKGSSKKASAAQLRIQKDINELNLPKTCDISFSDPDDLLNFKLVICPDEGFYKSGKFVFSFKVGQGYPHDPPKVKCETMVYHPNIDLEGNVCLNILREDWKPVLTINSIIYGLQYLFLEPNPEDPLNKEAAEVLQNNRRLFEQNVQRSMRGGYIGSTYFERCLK
Target sequence (Q13564 whole entry, looked up): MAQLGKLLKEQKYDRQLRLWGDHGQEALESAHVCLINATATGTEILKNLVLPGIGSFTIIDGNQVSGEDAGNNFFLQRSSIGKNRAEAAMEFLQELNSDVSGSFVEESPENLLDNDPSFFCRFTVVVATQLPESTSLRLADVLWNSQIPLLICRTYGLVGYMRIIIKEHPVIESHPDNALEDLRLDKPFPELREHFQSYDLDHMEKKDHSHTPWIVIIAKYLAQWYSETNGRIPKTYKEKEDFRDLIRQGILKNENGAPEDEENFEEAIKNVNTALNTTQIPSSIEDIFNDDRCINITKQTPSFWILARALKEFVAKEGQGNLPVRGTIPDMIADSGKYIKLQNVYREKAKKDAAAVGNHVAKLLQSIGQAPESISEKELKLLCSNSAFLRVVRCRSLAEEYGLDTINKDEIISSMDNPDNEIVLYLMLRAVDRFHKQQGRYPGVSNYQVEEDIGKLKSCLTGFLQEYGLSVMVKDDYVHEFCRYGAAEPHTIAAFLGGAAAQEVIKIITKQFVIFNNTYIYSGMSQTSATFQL
APOBEC3A inh – blocks human APOBEC3A ssDNA deamination; recombinant A3A, FAM/TAMRA ssDNA deamination fluorescence; inhibition, % at 20 µM; actives 0.41% (n = 330,000); AID 493011;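 active = at least 40% inhibition at 20 µM here, with at most 30% in a related deaminase screen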
GC-A act – GC-A (human) enzyme activation | P16066 | HEK293 GC-A cells, cGMP TR-FRET, EC30 ANP; 0% at EC30 ANP, 100% saturating ANP | activation, % at 10 µM | actives 0.14% (n = 370,000) | AID 1671463; in the data active = activation above about 40%
A3A conf – confirmation of human APOBEC3A DNA deaminase inhibitors; inhibition, % at 20 µM; recombinant A3A, ssDNA deaminase UDG fluorescence assay; actives 63% (n = 1,400); shares compounds with APOBEC3A inh; AID 493151;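 active = inhibition reaching a set limit, 80% of the first screen's cutoff, at 20 µM in any replicate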
UDG ctr A3A – counter-screen for APOBEC3A inhibitors: UDG; AID 504714; inhibition, % at 20 µM; shares compounds with APOBEC3A inh; UDG counterscreen, FAM/TAMRA uracil oligo fluorescence; 1,000 tested, under 10 active; call rule not given here
Large screens that a line does not name were inactive (follow-up assays come after a bar, where shown).

C[N+]1(CCCOC(=O)C2(c3ccccc3)CCCC2)CCOCC1	APOBEC3A inh 85.1 | A3A conf 69.3 | UDG ctr A3A inactive
CCCCN(C(=O)c1cc2ccccc2o1)c1c(N)n(CC(C)C)c(=O)[nH]c1=O	none
Cc1ccc(S(=O)(=O)N2CCCC2C(c2ccccc2O)c2cn(C)c3ccccc23)cc1 (configuration not stated)	none (no result: PfGluPho inh, APOBEC3G inh, Neddyl block, APOBEC3A inh)
CC(=O)Nc1cccc(C(=O)OCC(=O)Nc2c(C)nn(-c3ccccc3)c2C)c1	APOBEC3A inh 52.4 | A3A conf inactive
CC[C@H](CCC(=O)N(c1ccccc1)c1ccccc1)C1CC1	none (no result: PfGluPho inh, APOBEC3G inh, Neddyl block, APOBEC3A inh)
COC(=O)[C@]12C[C@H](CC(=O)NCc3ccc(C)o3)C(=O)N(CCc3ccc(OC)c(OC)c3)C1=C[C@H](C1CCCC1)O[C@@H]2C	none (no result: PfGluPho inh, APOBEC3G inh, Neddyl block, APOBEC3A inh)
Cc1ccc2nc(NC(=O)C3CCN(S(=O)(=O)c4cc([N+](=O)[O-])ccc4Cl)CC3)sc2c1	APOBEC3A inh 42 | A3A conf inactive
CC1(OC(=O)C2CCCC2)C(=O)C=C2C=C(c3ccsc3)N(CCN3CCOCC3)C=C2C1=O (configuration not stated)	none (no result: PfGluPho inh, GC-B act, Neddyl block, GC-A act)
C[C@H]1COc2cc(Br)ccc2S(=O)(=O)N1Cc1cn(Cc2ccc(C(F)(F)F)cc2)nn1	none (no result: PfGluPho inh, APOBEC3G inh, Neddyl block, APOBEC3A inh)
CN(C)CCN1C(=O)C(=O)/C(=C(/O)c2ccccc2)C1c1ccccc1F (configuration not stated)	APOBEC3A inh 72.0 | A3A conf inactive | UDG ctr A3A inactive
Cn1c(CC(=O)Nc2ccccc2F)nnc1SCC(=O)N1CCOCC1	APOBEC3A inh 40 | A3A conf inactive
CC(OC(=O)/C=C/c1cccc(F)c1)C(=O)NC1CCCCC1C (configuration not stated)	none
Cc1cccc(C)c1NC(=O)CN(C)C(=O)c1cc(S(=O)(=O)N2CCOCC2)ccc1N1CCCC1	APOBEC3A inh 46 | A3A conf inactive
Cc1cccc(-c2n[nH]c(=S)n2/N=C/c2ccc(C)s2)c1	none
Nc1cc(N)nc(SCC(=O)Nc2ccc(Br)cc2Cl)n1	APOBEC3A inh 58 | A3A conf 56 | UDG ctr A3A inactive
CCOc1ccc(CCNC(=O)c2cc3ccsc3n2C)cc1OCC	none (no result: PfGluPho inh, APOBEC3G inh, Neddyl block, APOBEC3A inh)
CCOc1ccc(NC(=O)C2CCCN2C(=O)Oc2ccccc2)cc1 (configuration not stated)	APOBEC3A inh 72.5 | A3A conf 78.0 | UDG ctr A3A inactive
COC(=O)[C@]12C[C@H](CC(=O)NCc3cccs3)C(=O)N(Cc3ccc4c(c3)OCO4)C1=C[C@H](C(C)(C)C)O[C@@H]2C	none (no result: PfGluPho inh, APOBEC3G inh, Neddyl block, APOBEC3A inh)
CCN1/C(=C/c2ccc3cc(C)ccc3[n+]2CC)Sc2cc(C)c(C)cc21	APOBEC3A inh 56.6 | A3A conf 79.9
O=C(Nc1ccc(-c2ccccc2)cc1)c1ccco1	APOBEC3A inh 42.1 | A3A conf inactive
COc1ccccc1N=Nc1[nH]c2ccc(C)cc2c1O	APOBEC3A inh 66.3 | A3A conf 53.0 | UDG ctr A3A inactive
COc1ccc(NS(=O)(=O)c2ccc(S(=O)(=O)N(C)C)cc2)cc1S(N)(=O)=O	APOBEC3A inh 77 | A3A conf inactive | UDG ctr A3A inactive
O=[N+]([O-])c1cccc(-c2ccc(C(=S)N3CCOCC3)o2)c1	none
CC(C)[N+](C)(C)CC(O)CN(c1ccccc1)c1ccccc1 (configuration not stated)	APOBEC3A inh 61 | A3A conf 71 | UDG ctr A3A inactive
CCc1noc(C)c1C(=O)N(CCOC)c1c(N)n(CC(C)C)c(=O)[nH]c1=O	APOBEC3A inh 42.8 | A3A conf inactive
COc1cccc2c1C(=O)c1c(O)c3c(c(O)c1C2=O)C[C@@](O)(C(C)=O)C[C@@H]3O[C@H]1C[C@H](N)[C@H](O)[C@H](C)O1	none (no result: APOBEC3G inh, APOBEC3A inh)
Cc1ccc(NC(=O)C2CCN(C(=O)c3cccs3)CC2)c(C)c1	APOBEC3A inh 44.5 | A3A conf 67.4 | UDG ctr A3A inactive
CC(C)[C@H](N)C(=O)N[C@H](C(=O)N1CCC2CCN(S(=O)(=O)c3ccccc3)CC21)C(C)C (some centres not stated)	none (no result: PfGluPho inh, APOBEC3G inh, Neddyl block, APOBEC3A inh)
O=C(Nc1ccc(Cl)cc1)C1CCCN1S(=O)(=O)c1cccc2cccnc12 (configuration not stated)	none (no result: PfGluPho inh, APOBEC3G inh, Neddyl block, APOBEC3A inh)
CCN1C(=NCCCCO)N[C@@H](c2cccc(C(F)(F)F)c2)C(C(=O)OC)=C1C	APOBEC3A inh 49.8 | A3A conf 60.6 | UDG ctr A3A inactive
COc1ccc(S[C@]2(C(=O)N3CCOCC3)CC(=O)N(C(=O)C3CC3)[C@@H]2c2ccc(OC)cc2)cc1	none (no result: PfGluPho inh, APOBEC3G inh, Neddyl block, APOBEC3A inh)
CCCC1CCC2(CCCN2CCOC(=S)NCc2cccc(C)c2)CC1 (configuration not stated)	none (no result: PfGluPho inh, APOBEC3G inh, Neddyl block, APOBEC3A inh)
Cc1nc(N)[nH]c(=O)c1CCCNS(=O)(=O)c1ccc([N+](=O)[O-])cc1	none (no result: APOBEC3G inh, APOBEC3A inh)
CC(=O)[C@]1(O)Cc2c(O)c3c(c(O)c2[C@@H](O[C@H]2C[C@H](N)[C@H](O)[C@H](C)O2)C1)C(=O)c1ccccc1C3=O	APOBEC3A inh 40.7 (no result: GC-B act, Neddyl block, GC-A act) | A3A conf 46.4 | UDG ctr A3A inactive
COc1ccc(-c2nnc(SCC(=O)NC(=O)Cc3ccccc3)n2C)cc1	APOBEC3A inh 42.9 | A3A conf inactive
Cc1ccc(C2=C/C(=C/c3cccnc3)C(=O)O2)c(C)c1	none
COc1ccc(/C=C/C=N/NC(=O)COc2ccc(OC)cc2)cc1	none
COC(=O)[C@@]12CCCCC3=C1N(CCC3)C(=O)[C@H]2CC(=O)NCc1cccc(C(F)(F)F)c1	none (no result: PfGluPho inh, APOBEC3G inh, Neddyl block, APOBEC3A inh)
Cn1c(=O)c(C(=O)COC(=O)c2cc(C3CC3)nc3ccccc23)c(N)n(Cc2ccccc2)c1=O	none (no result: Neddyl block)
O=C(COC(=O)C1CCN(S(=O)(=O)c2cc([N+](=O)[O-])ccc2Cl)CC1)Nc1ncc(Cl)cc1Cl	APOBEC3A inh 51 | A3A conf 50 | UDG ctr A3A inactive
Cc1ccc(NC(=O)C2CCCN2C(=O)c2cccs2)c(C)c1 (configuration not stated)	APOBEC3A inh 51.1 | A3A conf 59.2 | UDG ctr A3A inactive
CC1(C)Cc2c(sc(NC(=O)c3ccc(S(=O)(=O)N4CCCCCC4)cc3)c2C(N)=O)C(C)(C)N1	none
CCc1nc(-c2ccc(C)nc2OC)no1	APOBEC3A inh 67 | A3A conf 62 | UDG ctr A3A inactive
O=[N+]([O-])c1ccc(C(O)C[n+]2ccccc2)cc1 (configuration not stated)	APOBEC3A inh 91.5 (no result: GC-B act, GC-A act) | A3A conf 70.7 | UDG ctr A3A inactive
CC(=O)OC1C2CCC1C([N+]1(C)CCCCC1)CC2 (configuration not stated)	APOBEC3A inh 72.8 | A3A conf 72.9 | UDG ctr A3A inactive
COc1ccc(S(=O)(=O)n2nc(OC(=O)c3ccccc3)cc2N)cc1	none
